From PubChem BioAssay (NCI)
About 83,000 compounds went through this panel and 20% of them were active in at least one assay; those are over-represented in the sample as a whole.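 96-well plates, one dose, 48 hours. Percent growth reported; active if below 10.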 Unmarked numbers belong to inactive results.

Tested on: OVCAR-8 ovarian
Assay: NCI-60 one-dose screen, 48 h (100 = growth as untreated, 0 = no growth, -100 = all killed)
Conditions: 10 µM unless noted

Compared with Cc1ccc(C2=NN(c3ccc(S(N)(=O)=O)cc3)C(c3cn(-c4ccccc4)nc3-c3ccccc3)C2)cc1 (centres undefined), O=S(=O)(NCCCNc1cc(-c2cn(-c3ccccc3)nc2-c2cccc(O)c2)ccn1)c1cccc2ccccc12 is lower in growth: 86.3% for the first, 48.4% for the second.

First: CCN1C(=O)N(CC)C2C1NN=c1s/c(=C\c3cccc(F)c3)c(=O)n12 (centres undefined)
Second: O=C1NC(Cc2c[nH]c3ccccc23)C(=O)N1Cc1ccc(Cl)cc1 (centres undefined)
The growth of the first is lower: 21.2% for the first, 97.9% for the second.

First: O=c1[nH]c(-c2cn(-c3ccc(Cl)cc3)nn2)nc2ccccc12
Second: Cc1cc(Nc2nc(C(=O)Nc3ccccc3)nc3ccccc23)n[nH]1
The growth of the first is lower: 48.5% for the first, 75.6% for the second.

First: C=CCN=C1NC(=O)/C(=C/c2cc(C(C)(C)C)c(O)c(C(C)(C)C)c2)S1
Second: CC1CCN(C(=O)CSc2nc3sc4c(c3c(=O)[nH]2)CCCC4)CC1
The growth of the first is lower: 95.8% for the first, 102% for the second.

Going from O=c1[nH]c(CN2CCN(c3ccccc3F)CC2)nc2sc3c(c12)CCC3 to CSc1ccccc1C#C/C=C\C#Cc1ccccc1N1CCCC1=O, the growth falls from 101% to 74.9%.

Going from COc1ncc(-c2ccc3ncnc(Nc4cccc(Cl)c4)c3c2)cc1NS(=O)(=O)C1CC1 to N#CC1=C(N)n2nc(-c3ccncc3)nc2NC1c1cccc2ccccc12 (centres undefined), the growth rises from 41.7% to 92.7%.

Compared with Nc1nc(Cl)c2c(ncn2Cc2ccc(CCl)cc2)n1, O=[N+]([O-])c1cc(S(=O)(=O)OCC2CO2)ccc1Cl (centres undefined) is higher in growth: 49.4% for the first, 87.5% for the second.
